SARS 3CLpro inh: SARS-CoV 3CLpro protease inhibitors, primary screen, biochemical, quenched FRET; AID 1706, 2009; actives 0.14% (n = 290,000); recombinant SARS-CoV 3CLpro, quenched FRET peptide cleavage; inhibition, % at 6 µM; Replicase polyprotein 1ab (Severe acute respiratory syndrome coronavirus), P0C6X7; in the data active = inhibition above about 12%
CCHFV vOTU inh: CCHFV vOTU protease inhibitors, primary screen, biochemical, Pep-AMC substrate, fluorescence; Crimean-Congo hemorrhagic fever virus L polyprotein viral ovarian tumor (vOTU) protease …; inhibition, % at 11.5 µM; actives 0.55% (n = 370,000); AID 651958, 2012; in the data active = inhibition above about 30%
Anthrax LF inh2: Bacillus anthracis LF protease inhibitors, primary screen, biochemical, multiplex microsphere, MLPCN library; inhibition, % at 10 µM; multiplex microsphere protease cleavage assay; Lethal factor (Bacillus anthracis), P15917; AID 588501, 2011; actives 0.12% (n = 360,000)
BoNT-A LC inh2: BoNT/A light chain protease inhibitors, primary screen, biochemical, flow cytometry, MLPCN library. multiplex microsphere protease substrate cleavage. AID 588499, 2011. actives 0.17% (n = 360,000). inhibition, % at 10 µM
Autofluor counter: flagged as autofluorescent in microsphere protease counterscreen. actives 3.1% (n = 360,000). AID 624483. compound autofluorescence counterscreen, microsphere flow cytometry; stronger effect = higher value. fluorescence intensity (test concentration not listed); in the data active = fluorescence intensity above about 16000; inconclusive = no clear call, values can overlap the other calls
BoNT F protease: BoNT/F light chain protease inhibitors, primary screen, biochemical, flow cytometry, MLPCN library; Botulinum neurotoxin type F light chain protease (Clostridium botulinum); inhibition, % at 10 µM; Multiplex microsphere protease cleavage assay; AID 588497, 2011; actives 0.22% (n = 360,000); in the data active = inhibition above about 35%, passing the limit was not always enough; inconclusive = no clear call, values can overlap the other calls
Hits are given with their value; - = inactive; ? = inconclusive; . = no result shown. A selection: hits, their analogues and other compounds. The true share with any hit is near 3.9%. Cut-off read from the data, not from the text of the source, unless noted: active = inhibition above about 30%; inconclusive = no clear call, values can overlap the other calls; inactive = below that.

SMILES | SARS 3CLpro inh | CCHFV vOTU inh | Anthrax LF inh2 | BoNT-A LC inh2 | Autofluor counter | BoNT F protease
CCc1c(O)nc(SCC(=O)Nc2ccc(OC)cc2)n(C2CCCCC2)c1=O | - | - | - | - | 24511 | -
Cn1cc(-c2cccc3[nH]cc(-c4ccccc4)c23)c2ccccc21 | . | - | . | . | . | .
CCOC(=O)CSc1cn2c(n1)CCC2 | - | - | - | - | 24514 | -
Nc1ccn([C@@H]2O[C@H](C(=O)N[C@H](Cc3ccccc3)C(=O)Nc3ccc4scnc4c3)[C@@H](O)[C@H]2O)c(=O)n1 | . | - | . | . | . | .
O=C(NCc1ccc2c(c1)OCO2)c1c[nH]c2ccc(S(=O)(=O)N3CCOCC3)cc2c1=O | - | - | - | - | 21299 | -
Cc1ccc(S(=O)(=O)n2nc(-c3ccc(Cl)cc3)nc2NCc2ccco2)cc1 | - | - | - | ? | 23333 | -
CSc1ccc(C(=O)NCC2CCN(C(=O)C(=O)c3cc4ccccc4o3)CC2)cc1 | . | - | . | . | . | .
COCCn1c(SCC(=O)N2CCC(C)CC2)nc2ccccc2c1=O | - | - | - | - | - | -
Cc1nc(SCC(=O)Nc2c(C)n(C)n(-c3ccccc3)c2=O)nc(C)c1C | - | - | - | - | - | -
CCCNC(=O)Cc1ccsc1 | - | - | - | - | 21829 | -
CN1CCCN(S(=O)(=O)c2ccc3c(c2)CCC(=O)N3)CC1 | . | - | . | . | . | .
COC(=O)c1cc(S(=O)(=O)N2CCCN(C(C)=O)CC2)cn1C | . | - | . | . | . | .
Cc1nc2sc(C(=O)NCc3ccncc3)c(N)c2c(C)c1Cl | . | - | . | . | . | .
O=C(O)c1cc(NCc2ccccc2C(F)(F)F)ccc1N1CCOCC1 | - | - | - | ? | 22050 | -
O=C(NC1CCCCN(Cc2cccc(C(F)(F)F)c2)C1=O)c1c(F)cccc1F (centres undefined) | . | - | . | . | . | .
C[C@H](O)[C@@H]1CN2CCc3c([nH]c4c(-c5ccccc5)cccc34)[C@@H]2C[C@@H]1N(C)C(=S)NCCc1ccccc1 | . | - | . | . | . | .
CCOCCCNC(=S)NNC(=O)CCn1nc(C)c(Br)c1C | - | . | - | - | 24089 | -
O=[N+]([O-])c1cccc(OCCCN2CCC(C(O)(c3ccccc3)c3ccccc3)CC2)c1 | . | - | . | . | . | .
COc1ccc(C2C(C(=O)OCC3CCCO3)=C(C)NC3=C2C(=O)CC(c2ccco2)C3)cc1O (centres undefined) | - | - | - | - | 23267 | -
COc1cc(CNc2ncn[nH]2)cc(Br)c1OC | - | - | - | ? | 23846 | -
O=C(Nc1ccc(F)cc1)OCc1cn(Cc2cccc(F)c2F)nn1 | . | - | . | . | . | .
COc1ccc(C(=O)Nn2c(C3CCC3)nc3ccccc3c2=O)c(OC)c1 | - | - | - | - | 18494 | -
CCOC(=O)[C@]12CCCCC/C=C\1N(Cc1ccc(OC)cc1)C(=O)[C@H]2CC(=O)NCCc1ccccc1OC | . | - | . | . | . | .
O=C(CSc1ncccc1-c1nc2ccccc2[nH]1)N1CCN(c2ccccc2F)CC1 | - | - | - | - | 17934 | -
CN1C(=O)c2cc(NC(=O)C3CC3)ccc2OC[C@H]2O[C@@H](CC(=O)NC3CCC3)CC[C@@H]21 | . | - | . | . | . | .
SMILES | SARS 3CLpro inh | CCHFV vOTU inh | Anthrax LF inh2 | BoNT-A LC inh2 | Autofluor counter | BoNT F protease
O=C(CSc1ncccn1)n1c2c(c3ccccc31)CCCC2 | - | - | - | - | 18875 | -
O=C(CCC(=O)OCC(F)(F)C(F)F)Nc1ccc(Cl)cc1 | - | - | - | ? | 17876 | -
Cc1cc(=O)oc2cc(OCC(=O)NCc3cccnc3)ccc12 | - | - | - | - | 23262 | -
CCOc1ccc(Cl)cc1CSc1n[nH]c(CC)n1 | - | - | - | - | 22875 | -
COc1ccc(-c2nc(C#N)c(N3CCN(c4ccccc4)CC3)o2)cc1 | - | - | - | - | - | -
CCOC(=O)[C@]12CCCC=C1N(Cc1ccc(OC)cc1)C(=O)[C@@H]2CC(=O)N1CCN(C(=O)C2CC2)CC1 | . | - | . | . | . | .
Cc1oc(-c2cccc(Cl)c2)nc1CN1CCC(C(=O)NCc2cccnc2)CC1 | - | - | - | - | 22980 | -
O=C(Nc1c(C(=O)N2CCOCC2)cnn1-c1ccccc1)c1ccco1 | - | - | - | ? | 23770 | -
CCOc1ccc(OCC(=O)OCn2c(SC)nnc(C)c2=O)cc1 | - | - | - | - | - | -
CCOc1cc(OCC)cc(C(=O)N2CCC[C@@H]2C(=O)N2CCC[C@H]2C(=O)NCc2ccccc2)c1 | . | - | . | . | . | .
Cn1c(C(=O)Nc2ccc3c(c2)OCCO3)cc2sccc21 | - | - | - | - | 16792 | -
CCOC(=O)/C(=C\Nc1cccc(OCc2ccccc2)c1)NC(=O)c1ccccc1 | . | - | . | . | . | .
O=C(Nc1ccccc1C(=O)O)c1ccc(NC(=O)c2ccc(Br)o2)cc1 | - | . | - | - | 23730 | -
Cc1cnn(-c2nc(-c3cccs3)cc(C(F)(F)F)n2)c1 | - | - | - | - | 23064 | -
CN1OC[C@@H]2CN3C(=NCCc4ccccc4)Sc4ccccc4[C@@H]3C[C@@H]21 | . | - | . | . | . | .
COC(=O)C[C@H]1CC[C@@H]2[C@@H](COc3ccc(NS(=O)(=O)c4ccccc4Cl)cc3C(=O)N2C)O1 | . | - | . | . | . | .
CCOC(=O)CN1C(=O)C(Sc2nnc(-c3ccccc3OC)s2)CCc2ccccc21 (centres undefined) | - | . | . | . | . | .
O=C(COc1ccc(S(=O)(=O)N2CCOCC2)cc1)NCCc1ccccc1 | . | - | - | - | - | ?
CCn1c(SCC(=O)N/N=C/c2ccc(C)o2)nnc1-c1ccccc1 | - | - | - | ? | 22380 | -
O=C(NC(C(=O)N1CCCC1C(=O)NC1CCCC1)c1ccccc1)c1cccs1 (centres undefined) | . | - | . | . | . | .
COC(=O)CSC(C(=O)Nc1ccc(C)c(C)c1)c1ccccc1 (centres undefined) | - | - | - | - | 22778 | -
COc1ccc2cc(C(=O)CS(=O)(=O)c3ccc(Cl)cc3)c(=O)oc2c1 | . | - | . | . | . | .
NS(=O)(=O)c1ccc2c(c1)C(=NO)c1cc(S(N)(=O)=O)ccc1-2 | - | - | - | - | - | -
CCNC(=O)CN(CCc1ccccc1)S(=O)(=O)c1ccc(OC)cc1 | - | - | - | - | 16480 | -
Cc1cc(C)n(CCc2nc(-c3ccco3)cs2)n1 | - | - | - | - | 19796 | -
CC(Nc1nc(-c2ccccc2)nc2ccccc12)c1ccccc1 (centres undefined) | - | - | - | - | - | -
CC(C)[C@H](NC(=O)CC1CCCC1)C(=O)N1CCC[C@H]1C(=O)NCCc1ccccc1Cl | . | - | . | . | . | .
CCSc1ncnc2sc3c(c12)CCC3 | - | - | - | - | 20242 | -

Screening data from PubChem.
